Source: the antibiotic and cytotoxicity screens of Wong et al. (2023)
The whole screen tested about 39,000 compounds, of which about 3,300 (8.5%) were called active. Only a selection was taken, and actives are over-represented in it overall.

Each compound was assayed on HepG2 (assay: cytotoxicity call (relative viability < 0.9)). Conditions: 10 µM.

Row | Structure (SMILES) | cytotoxicity call
1 | C[C@H]1C[C@@H](O)[C@]2(O)[C@@]13CC(=O)OC[C@@]2(C)[C@](C)(O)C(=O)C3 | inactive
2 | Cl.N=C(N)NN | inactive
3 | NC(N)=NOCC[C@H](N)C(=O)O | inactive
4 | O=C(NC(=O)c1c(F)cccc1F)Nc1ccc(Cl)cc1 | inactive
5 | N#Cc1c(Cl)c(Cl)c(Cl)c(C#N)c1Cl | active
6 | O=C(O)Cc1cnc[nH]1 | inactive
7 | CN(CC[C@@H](N)CC(=O)N[C@H]1C=C[C@H](n2ccc(N)nc2=O)O[C@@H]1C(=O)O)C(=N)N | inactive
8 | [N-]=[N+]=NCc1ccccc1C[C@]1(C(=O)NCCN2CCOCC2)N=C(c2ccc(OCCCO)cc2)O[C@H]1c1ccccc1N=[N+]=[N-] | active
9 | C[C@@H]1CN([C@H](C)CO)C(=O)CCCn2cc(nn2)CO[C@H]1CN(C)C(=O)Oc1cccc2ccccc12 | inactive
10 | CCN1C[C@]2(COC)CC[C@@H](OC)[C@@]34[C@@H]2[C@@H](OC)[C@@H]([C@@H]13)[C@]1(OC(C)=O)C[C@@H](OC)[C@@]2(O)C[C@H]4[C@@H]1[C@H]2OC(=O)c1ccc(OC)cc1 | inactive
11 | C1CCC(NC2CCCCC2)CC1 | inactive
12 | CC(=O)O.Cc1cc2c(C(C)C)c(O)c(O)c(C=O)c2c(O)c1-c1c(C)cc2c(C(C)C)c(O)c(O)c(C=O)c2c1O | inactive
13 | C[C@@H](N)C(=O)N[C@@H](CO)C(=O)N[C@H](C(=O)N[C@H](C(=O)N[C@H](C(=O)N[C@@H](CC(N)=O)C(=O)N[C@@H](Cc1ccc(O)cc1)C(=O)N[C@H](C(N)=O)[C@@H](C)O)[C@@H](C)O)[C@@H](C)O)[C@@H](C)O | inactive
14 | O=[N+]([O-])c1ccc2c3c(cccc13)CC2 | inactive
15 | CC[C@@H](CN)c1ccccc1 | inactive
16 | CC(=O)OC1CC(OC2C(O)CC(OC3C(O)CC(OC4CCC5(C)C(CCC6C5CC(O)C5(C)C(C7=CC(=O)OC7)CCC65O)C4)OC3C)OC2C)OC(C)C1OC1OC(CO)C(O)C(O)C1O (stereo unspecified) | active
17 | NCCc1cccc(O)c1 | inactive
18 | [N-]=[N+]=CC(=O)OCC(N)C(=O)O (stereo unspecified) | active

Row | Structure (SMILES) | cytotoxicity call
19 | CC12CCC(=O)C=C1CCC1C2CCC2(C)C(O)CCC12 (stereo unspecified) | inactive
20 | CC(C)Oc1ncccc1CN | inactive
21 | CNCc1cccnc1 | active
22 | N#[N+]CC(=O)CC[C@H](N)C(=O)O | inactive
23 | CC1(C)C(=O)C=CC2(C)C1CC(O)C1(C)C2CCC2(C)C(c3ccoc3)OC(=O)C3OC321 (stereo unspecified) | active
24 | CN1[C@@H]2CC[C@@H]1CC(N)C2 (stereo partly specified) | inactive
25 | CC(C)NC(=O)C1=NO[C@]2(CCNC2)C1 | inactive
26 | CNc1ccc2oc(C[C@H]3O[C@@]4(CC[C@H]3C)O[C@H]([C@H](C)C(=O)c3ccc[nH]3)[C@H](C)C[C@H]4C)nc2c1C(=O)O | active
27 | CC(C)NC(=O)[C@H]1CCS(=O)(=O)[C@H]2CNC[C@@H]12 | inactive
28 | COC(=O)[C@]1(Cc2ccccc2N=[N+]=[N-])N=C(c2ccc(OCCCO)cc2)O[C@@H]1c1ccccc1N=[N+]=[N-] | active
29 | CO[C@H]1[C@@H](O)[C@@H](O[C@H]2CC[C@]3(C=O)[C@@H]4[C@@H](CC[C@]3(O)C2)[C@@]2(O)CC[C@H](C3=CC(=O)OC3)[C@@]2(C)C[C@H]4OC(C)=O)O[C@@H](C)[C@@H]1OC(C)=O | inactive
30 | [N-]=[N+]=NCc1ccccc1C[C@@]1(C(=O)N2CCCCC2)N=C(c2ccc(OCCCO)cc2)O[C@@H]1c1ccccc1N=[N+]=[N-] | inactive
31 | O=C(NC[C@H]1CCC2(CCNCC2)O1)C1CC1 | inactive
32 | Cc1ccc(OC(=O)N(C)C[C@H]2OCc3ccccc3-c3c(n(C)c4ccccc34)C(=O)N([C@H](C)CO)C[C@H]2C)cc1 | inactive
33 | C[N+](C)(C)CC(=O)[O-].Cl | inactive
34 | N[C@H]1CCN(c2cccnc2)C1 | inactive
35 | Oc1cc2c(cc1O)CNCC2 | inactive
36 | COc1ccc(N(C(=O)Oc2c(C)cccc2C)c2ccnc(Nc3ccc(N4CCN(C)CC4)cc3)n2)c(OC)c1 | inactive
